The full list was thinned out, with hits kept by preference.
KDM5B inhibitor: KDM5B demethylase inhibition. Q9UGL1. KDM5B demethylase, FDH-coupled NADH fluorescence (FDH is formaldehyde dehydrogenase). Potency, µM (highest dose often 57.7 µM), most hits filed as inhibitors. actives 2.6% (n = 220,000). AID 1347165; active means well fitted inhibition curve with a large enough effect; further: nearly all actives have a fitted effect of over 70% in size
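qHTS format, multiple compound concentrations. Buffer 50 mM HEPES pH 7.5/0.01% Tween-20; 200 nM KDM5BΔAP final; 10 min compound preincubation; substrate-mix levels 12.5 µM peptide, 25 µM α-KG, 0.25 mM NAD⁺; 30 min RT; ΔRFU.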
Numbers stand for hits; . = inactive.

SMILES	KDM5B inhibitor
COc1ccc(/C=C/c2cc(C(=O)O)c3ccccc3n2)cc1O	.
CCC(C)NC(=O)Cc1csc2nc(C)c(-c3cc(C)n(-c4ccc(C)cc4)n3)c(=O)n12 (stereo unspecified)	28.2µM
Cc1ccc(S(=O)(=O)N(CC(=O)N2CCN(C(=O)c3ccco3)CC2)Cc2ccco2)cc1C	.
Cc1cc(=O)c(C(=O)N2CCN(S(=O)(=O)c3ccc(F)c(F)c3)CC2)nn1-c1ccccc1F	.
Cc1cc2nc(CSc3nc4ccc(NC(=O)C(C)(C)C)cc4s3)cc(=O)n2o1	.
CCCNC(=O)C(=O)c1c(-c2ccccc2)n(C)c2ccccc12	.
COc1ccc(-c2cc(N3CCCN(C(=O)c4cccc5[nH]ccc45)CC3)n[nH]2)cc1	28µM
O=C1NCc2ccccc2CC12CCN(CCc1ccccc1)CC2	.
CONC(=O)COCc1nc2ccccc2s1	.
Cc1ccc(-c2ccc3nnc(CNC(=O)c4cnccn4)n3n2)cc1	12.6µM
O=C(c1nn(Cc2ccccc2)c(=O)c2ccccc12)N1CCN(c2ccccc2)CC1	.
CCOCCCNC(=O)N1CCC(Oc2ncccc2C(=O)N(C)C)C1 (stereo unspecified)	.
COC(=O)c1ccc(NC(=O)c2cnccn2)cc1	.
Cc1cnn(CC(=O)N2CCC3(CC2)CN(c2ncccn2)CC3CO)c1 (stereo unspecified)	35µM
Cc1ccccc1NC(=O)CSc1cccs1	.
COc1cccc(Nc2ccc3c(n2)C(C)(C(=O)NCC2CC2)CN(C)C3)c1 (stereo unspecified)	35.5µM
CN1CCOc2c(C(=O)NCCN3CCNC3=O)cc(-c3cccc4[nH]ccc34)cc21	32µM
CC(C)c1noc(-c2cn(C3CCN(C(=O)c4ccc5[nH]ccc5c4)CC3)nn2)n1	.
COc1ccc(-c2ncc3c(n2)OCCN(c2ccccc2)C3=O)cc1F	28µM
COc1ccc(-c2noc(C3CC(=O)N(c4ccccc4)C3)n2)c(OC)c1 (stereo unspecified)	.
Cc1ccc(NC(=O)COc2ncnc3ccc(Br)cc23)cc1C	.
O=C(NN=C1CCCC1)c1nc(-c2ccccc2)n(-c2ccccc2)n1	.
Cc1ccc(-c2ccc3nnc(CNC(=O)c4cc(Cl)ccc4F)n3n2)cc1	28µM
CC(N)CC(C)(C)c1ccccc1 (stereo unspecified)	.
COc1cccc(Nc2ncc3c(n2)C(C)(C(=O)NCCN2CCOCC2)CC3)c1 (stereo unspecified)	.
SMILES	KDM5B inhibitor
COC(=O)N1CCn2cc(C(=O)N3CCOCC3)nc2C1	.
CCn1c(SCC(=O)Nc2cc(OC)ccc2OC)nc2c(-c3ccccc3)csc2c1=O	.
O=C(O)CCn1ncc2cc(OC3CCN(C(=O)OC4CCCC4)CC3)ccc21	.
Cc1cc(C(=O)NCc2c(C)ncc3c2CCNC3)ccc1F	.
O=C(NCc1c[nH]c2ncccc12)c1cccc(Cl)c1	.
CCCCNCc1ccc(C)s1	.
COc1cccc(NC(=O)C(Sc2nnc(-c3ccco3)n2C)c2ccccc2)c1 (stereo unspecified)	.
Cc1ccc(-c2nc(NC(=O)c3cc(C)on3)sc2C)c(C)c1	.
COc1ccc(Cl)cc1C(=O)NCc1nnc2ccc(-c3ccccc3)nn12	25µM
O=C(NC1CC(c2nnc(CO)n2C2CC2)C1)c1ccc(F)cc1Cl (stereo unspecified)	.
Cc1oc2ncn(C)c(=O)c2c1C(=O)Nc1ccc(F)cc1	.
CCOCCn1c(N2CCN(Cc3ccc(Cl)c(Cl)c3)CC2)nc2c1c(=O)[nH]c(=O)n2C	.
Cc1cccc(-c2ccc3c(c2)C(=O)N2CC[C@H](NC(=O)c4cccs4)[C@H]2C(=O)N3)c1C	.
O=C(Nc1ccc2c(N3CCCC3)ncnc2c1)c1cccc(F)c1	.
CCOc1cc(=O)n2c(c1C(=O)Nc1ccc(OC)cc1C)CCCC2	.
O=C1N(Cc2ccccc2F)CCOC12CCN(Cc1ccccc1F)CC2	16µM
CCc1nc2nccc(-c3cccc(OC)c3)n2n1	25µM
CCOc1ccc(-c2nc(CSCC(=O)N3CCc4ccccc43)c(C)o2)cc1	.
CC(C)OC(=O)N1CCC(COc2ccc3c(cnn3CC[S+](C)(=O)[O-])c2)CC1	.
CSc1ccccc1OCc1cc(C(=O)NCCN2CCCCC2CO)no1 (stereo unspecified)	.
CC(=O)N/N=C/c1cc(Cl)ccc1OCCCOc1ccc(C)cc1C	.
CCc1ccccc1NC(=O)c1nc2nc(C)cc(C(F)F)n2n1	.
Clc1ccc2nc(N3CCC(NCCc4cccnc4)CC3)sc2c1	.
CC(C)CCn1c(SCCCc2ccccc2)nc2c1c(=O)[nH]c(=O)n2C	.
O=C(C1CC(=O)N(c2n[nH]c3cccc(F)c23)C1)N1CCN(c2ccc(Cl)cc2)CC1 (stereo unspecified)	22.4µM
SMILES	KDM5B inhibitor
COc1cccc(OCCNC(=O)c2ccc3[nH]c(C)c(C)c3c2)c1	.
Cc1cc(C)c2oc(C(=O)N(Cc3cccs3)c3ccccn3)cc(=O)c2c1	.
COc1ccc(CC(=O)Nc2c(C(=O)N3CCC(N4CCCCC4)CC3)oc3ccccc23)cc1	.
O=C(NCc1ccccn1)C1CC(=O)N(c2n[nH]c3cccc(F)c23)C1 (stereo unspecified)	.
Cc1cc(C(F)F)n2ncc(C(=O)NCc3ccc(F)cc3)c2n1	.
Cn1nccc1-c1ccc2ncn(-c3ccccc3)c(=O)c2n1	32µM
CC(C)NCC(=O)NC(=O)NC(C)C	.
CSCC(=O)N[C@H]1CCN2C(=O)c3cc(-c4cccc(C(F)(F)F)c4)ccc3NC(=O)[C@H]12	.
O=C1N(Cc2ccccc2F)CCOC12CCN(Cc1ccc(F)cc1F)CC2	.
CSc1nc(C(C)C)nc(C)c1C(=O)Nc1cccc(Br)c1	.
C/C=C/C(=O)OCC(=O)c1ccc(Br)s1	.
CCc1nc2nccc(-c3ccc(Br)s3)n2n1	.
Cc1nnc(NC(=O)c2cc(=O)c3cc(C)c(C)cc3o2)s1	.
COc1ccc(OCC(=O)Nc2ccc3c(c2)nc(CCn2nc(C)cc2C)n3C)cc1	.
O=C(Cc1ccccc1Cl)N1CCC[C@H]1c1nc(-c2ccc(F)cc2)no1	.
CC(C)CN[C@H]1CO[C@H]2[C@@H]1OC[C@@H]2Nc1nccc(-c2cccs2)n1	32µM
Cc1nc(CN2Cc3nc(Oc4ccccc4)ccc3OCC2=O)cs1	.
COc1ccc(-c2nnc3ccc(NC4CCCCC4)nn23)nc1	32µM
CC#CC(CCCN(C)Cc1ccccc1)(c1ccccc1)c1ccccc1	.
O=C(CCC(=O)c1ccc2c(c1)CCC2)NC1CCCc2ccccc21 (stereo unspecified)	.
Cc1ccc2c(Cl)cc(Cl)c(OCC(=O)NC(N)=O)c2n1	.
COCCO[C@H]1C(=O)N(C2CCN(C(=O)c3ccccn3)CC2)[C@H]1c1ccncc1	.
Cn1nc(C(=O)N2CCC(n3c(=O)[nH]c4ccccc43)CC2)c2ccccc2c1=O	.
COc1ccc(-c2noc(-c3cccn3CC(=O)Nc3cccc(C)c3)n2)cc1F	.
CN1CC(=O)N(C2CCC2)Cc2c1ncnc2N1CCC(Cc2ccccc2)CC1	.

From PubChem BioAssay
